According to PubChem BioAssay (EPA / NIEHS):
Records with an inconclusive call do not appear. Activity calls are given as the source filed them. The calls were made as follows: active = hit-call score of the fitted dose curve at least 0.9, where 1 is the maximum; inconclusive = response in the unintended direction; inactive = score below 0.9.

System: NCBI gene 100848466
Experiment: NVS_NR_bPR: NovaScreen (NVS) Nuclear Receptor Binding Assay for bovine Progextron Receptor (PR) (AID 2283343);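 as to AC50: actives lower bound radioligand signal below DMSO meaning displacement of the label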
Method: NVS_NR_bPR is a biochemical, single-readout assay that uses extracted gene-proteins from Bovine uterine membranes in a tissue-based cell-free assay. Measurements were taken 18 hours after chemical dosing in a 96-well plate.NVS_NR_bPR is one of one assay component(s) measured or calculated from the NVS_NR_bPR assay. It is designed to make measurements of radioligand binding, a form of binding reporter, as detected with scintillation counting signals by Lysate-based radiodetection technology.Data from the assay component NVS_NR_bPR was analyzed into 1 assay endpoint. This assay endpoint, NVS_NR_bPR, was analyzed in the positive analysis fitting direction relative to DMSO as the negative control and baseline of activity. Using a type of binding reporter, loss-of-signal activity can be used to understand changes in the binding as they relate to the gene PGR. Furthermore, this assay endpoint can be referred to as a primary readout, because the performed assay has only produced 1 assay endpoint. To generalize the intended target to other relatable targets, this assay endpoint is annotated to the nuclear receptor intended target family, where the subfamily is steroidal.
Binding assays used specific radioligands (tritiated, iodinated) with non-radioactive competitive displacement ligands in agonist or antagonist protocols (as indicated) and various reference compounds and inhibitors to titrate specific binding to receptors and transporters. Most enzyme assays (CYPs, kinases, phosphatases, proteases, HDACs) used recombinant protein and specific substrates (fluorescence mostly, some colorimetric and radioactive) and inhibitors, followed by a biochemical separation of substrate and product. All assays for the biochemical HTS were initially run in duplicate at a single concentration (10 uM for CYP450 assays and 25 uM for all others). […] Each assay was run with positive and negative controls, and concurrent controls on every plate. The follow-up (secondary) screen tested active chemical-pairs in concentration series, as well as a few additional assays not tested in the primary screen, some selected negative inactives, and several cases re-run in the concentration series for confirmatory purposes.

| Compound | outcome | AC50 |
| --- | --- | --- |
| C#CCOS(=O)OC1CCCCC1Oc1ccc(C(C)(C)C)cc1 (stereo not given) | inactive | – |
| COP(=S)(OC)Oc1nc(Cl)c(Cl)cc1Cl | – | 17.3 µM (active) |
| CCOP(=S)(OCC)SCn1c(=O)oc2cc(Cl)ccc21 | – | 2.98 µM (active) |
| CCCCNC(=O)OCC#CI | inactive | – |
| CCCCOC(=O)c1ccccc1C(=O)OCCCC | inactive | – |
| COc1ccc(C(c2ccc(OC)cc2)C(Cl)(Cl)Cl)cc1 | inactive | – |
| COC(=O)c1ccccc1C(=O)OC | inactive | – |
| CCOC(=O)CC(SP(=S)(OC)OC)C(=O)OCC (stereo not given) | inactive | – |
| CCCCC(CC)COC(=O)c1ccccc1C(=O)OCC(CC)CCCC (stereo not given) | inactive | – |
| CCCC1COC(Cn2cncn2)(c2ccc(Cl)cc2Cl)O1 (stereo not given) | – | 17.9 µM (active) |
| CO/C=C(/C(=O)OC)c1ccccc1Oc1cc(Oc2ccccc2C#N)ncn1 | inactive | – |
| CNC(=O)ON=CC(C)(C)SC | inactive | – |
| C=CC1(C)OC(=O)N(c2cc(Cl)cc(Cl)c2)C1=O (stereo not given) | inactive | – |
| CON(C)C(=O)Nc1ccc(Cl)c(Cl)c1 | inactive | – |
| Oc1ccccc1-c1ccccc1 | – | 31.3 µM (active) |
